Screening data: PubChem, National Center for Advancing Translational Sciences (NCATS)
Only a selection was taken, and hits are over-represented in it overall.
Giardia kill: Small Molecules that selectively kill Giardia lamblia: qHTS | Giardia lamblia trophozoite viability | activity change, % at 7.66 µM, hits read low | 0.15% of 340,000 active | AID 540267, 2011; in the data active = activity change below about -80%; inconclusive = between about -30% and that limit;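 note: parasites exposed to compound for two days anaerobically before the ATP read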
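Luminescence from cellular ATP indicates surviving trophozoites (100 cells/well) following 48 hrs anaerobic compound treatment at 37 deg C; signal develops 15-30 min at room temperature.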
RORgamma inh: qHTS for inhibitors of ROR gamma transcriptional activity. Nuclear receptor ROR-gamma (Mus musculus), P51450. Drosophila S2 Gal4-RORgamma UAS-luciferase reporter, 20 h. Potency, µM (top dose mostly 53.6 µM), most hits filed as inhibitors. 5.4% of 310,000 active; note: nearly all actives have a fitted effect of over 60% in size
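Using a luciferase readout, inhibitors were identified by reduced reporter activity in Drosophila cells coexpressing a copper-inducible Gal4–ROR gamma fusion and UAS-driven Photinus luciferase, incubated 20 hr after 700 uM copper sulfate.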
Integrin act MD: qHTS for Activators of Integrin-Mediated Alleviation for Muscular Dystrophy | alpha7betagal myoblasts, beta-gal FDG fluorescence, 48 h | Potency, µM (doses to about 38.3 µM), actives largely listed as activators | 0.064% of 350,000 active | AID 624291, 2012; note: nearly all actives have a fitted effect of over 60% in size
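alpha7betagal+/- myoblasts (passage 13, 250/well) treated 48 h at 37C with compounds at 1:260 dilution of DMSO stock. Lysed, then beta-galactosidase activity read as FDG fluorescence (ex 480/em 540) after 30 min, with pre-read for autofluorescence.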
ERG Ets-DNA blk: qHTS for Small Molecule Inhibitors of the ERG Ets/DNA interaction. fluorescence polarization, His-ERG Ets domain / labelled DNA. Potency, µM (series often up to 76.9 µM), hits mostly inhibitors. 0.028% of 370,000 active; active = well fitted inhibition curve with a large enough effect in the polarisation, with a control signal flat; inconclusive = small, poorly fitted or top-dose-only effect, or effect the other way, or a change in a side signal; inactive = no such curve, though single readings can be large or run the other way; the % refers to the polarisation;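 note: polarization taken with two DNA probes labelled with fluorescein and Texas red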
Target sequence (P11308 whole entry, looked up, the tested form may be a part): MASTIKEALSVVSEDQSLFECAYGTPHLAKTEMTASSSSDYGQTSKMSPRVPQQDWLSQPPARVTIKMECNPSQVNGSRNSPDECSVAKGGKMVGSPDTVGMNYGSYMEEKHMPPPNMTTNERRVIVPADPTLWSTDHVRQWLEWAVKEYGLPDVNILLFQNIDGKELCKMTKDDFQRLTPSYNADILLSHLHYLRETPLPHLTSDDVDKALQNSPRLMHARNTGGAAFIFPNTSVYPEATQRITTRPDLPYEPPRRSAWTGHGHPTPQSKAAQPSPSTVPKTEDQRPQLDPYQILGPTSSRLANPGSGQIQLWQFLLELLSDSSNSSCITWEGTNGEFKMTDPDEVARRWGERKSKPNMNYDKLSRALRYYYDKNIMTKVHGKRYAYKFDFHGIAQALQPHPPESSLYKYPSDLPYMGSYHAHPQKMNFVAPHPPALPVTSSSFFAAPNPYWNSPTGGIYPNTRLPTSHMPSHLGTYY
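His-tagged ERG Ets domain (1 uM in the protein solution; 300mM KCl, 50mM Tris-HCl, 1mM EDTA, 1mM DTT, pH 7.5) received compound, then a probe mix of 5 nM fluorescein-DNA and 100nM Texas-615-DNA. Fluorescence polarization was read for both dyes.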
VP16 counter: VP16 counterscreen qHTS for inhibitors of ROR gamma transcriptional activity; AID 2546, 2010; 3.5% of 310,000 active; Drosophila S2 Gal4-VP16 UAS-luciferase, luminescence, 20 h; Potency, µM (highest dose often 53.6 µM), usual class: inhibitors;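 note: Gal4-VP16 expression switched on by copper sulfate through the metallothionein promoter; nearly all actives have a fitted effect of over 50% in size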
Large screens that a line does not name were inactive. Unless noted, calls come from the whole dose curve; as a rule, active = well fitted curve in the direction sought with a large enough effect; inconclusive = small, poorly fitted or top-dose-only effect, or another doubt; inactive = no such curve, though single readings can be large; an effect the other way counts as inactive or inconclusive.

CCOc1ccc2nc(NC(=O)CSc3cn[nH]n3)sc2c1	none
CN1CCCC2(CCN(C(=O)c3cc(C(F)(F)F)cc(C(F)(F)F)c3)CC2)C1	none (no result: Giardia kill, Integrin act MD, ERG Ets-DNA blk)
O=C(NC1CCN(Cc2ccc(F)cc2)CC1)c1ccccc1	none
CCCn1c(=S)[nH]c2cc(OC)c(OC)cc2c1=O	RORgamma inh 3.2µM, VP16 counter 7.9µM
COc1ccc(CNC(NC(=O)c2ccccc2)(C(F)(F)F)C(F)(F)F)cc1	RORgamma inh inconclusive, VP16 counter 10µM
COc1ccc(CNC(=O)CSc2nc(-c3ccc(OC)c(OC)c3)cc(C(F)(F)F)n2)cc1	none (no result: Giardia kill, RORgamma inh, Integrin act MD, VP16 counter)
Cc1ccc(S(=O)(=O)/N=C2/C=C(Sc3ncn[nH]3)C(=O)c3ccccc32)cc1	RORgamma inh 3.55µM, VP16 counter 3.55µM
COc1ccc(/C=C(\C#N)C(=O)NCCc2ccccc2)cc1OCc1ccccc1	RORgamma inh inconclusive
CC(C)c1ccc(Nc2nnc(SCC(=O)Nc3ncc(S(=O)(=O)c4ccc([N+](=O)[O-])cc4)s3)s2)cc1	Giardia kill inconclusive, RORgamma inh 10µM
COc1cc(C2NC(=S)NC(C)=C2C(=O)Nc2cc(C)cc(C)c2)ccc1O (centres undefined)	none
CCCNC(=O)CCn1nc(-c2ccc(C)cc2)c2ccccc2c1=O	none
CCOC(=O)C1CCCN(CC(=O)Nc2cc(C)cc(C)c2)C1 (centres undefined)	none
Cc1ccc(-c2nc(Nc3cccc(C)c3)sc2CC(=O)O)cc1	RORgamma inh 11µM
Cc1n[nH]c(=S)n1-c1ccccc1	RORgamma inh inconclusive
CCCN(CC(=O)Nc1ccccc1OC)C(=O)Cc1ccc2c(c1)CCC2	none (no result: RORgamma inh, VP16 counter)
Oc1ccc2ccccc2c1C=NCc1cn2ccsc2n1	RORgamma inh inconclusive, VP16 counter 13µM (no result: ERG Ets-DNA blk)
O=C(NNC(=O)c1cccc(C(F)(F)F)c1)c1ccncc1	none
Cc1ccc(-n2ncc3c2CCCC3NC(=O)CCCN2CCCCC2=O)cc1C (centres undefined)	Giardia kill inconclusive
CN(C)/C=C1\C(=O)N(c2ccc([N+](=O)[O-])cc2)N=C1c1ccccc1	RORgamma inh inconclusive, VP16 counter inconclusive
Cc1ccc(C(=O)Nc2nnc(SCC(=O)N3CCCc4ccccc43)s2)cc1	Giardia kill -125.5, RORgamma inh 0.501µM, VP16 counter 1.26µM
COc1ccc(CNS(=O)(=O)c2ccc(N3CCCCS3(=O)=O)cc2)cc1	none (no result: Giardia kill, RORgamma inh, Integrin act MD, VP16 counter)
CC(=O)c1cccc(NC(=S)NC(=O)c2ccccc2Br)c1	RORgamma inh 11µM
O=C(/C=C/c1ccco1)NC(=S)Nc1nc(-c2ccc(Cl)cc2)cs1	RORgamma inh 14µM, VP16 counter inconclusive
COc1ccc(CCNC(=O)C(=O)NCC(c2cccnc2)N2CCN(c3ccccc3)CC2)cc1 (centres undefined)	none (no result: Giardia kill, RORgamma inh, Integrin act MD, VP16 counter)
Oc1c(CN2CCOCC2)cc(COCc2ccccc2)c2cccnc12	RORgamma inh 0.79µM, VP16 counter 0.089µM
O=C1COc2ccc(N3C(=O)C=CC3=O)cc2N1	RORgamma inh 6.31µM, VP16 counter 10µM (no result: Giardia kill, Integrin act MD, ERG Ets-DNA blk)
C=C1Nc2ccccc2C(=O)N1c1ccc(C(=O)N2CCN(C(=O)c3ccco3)CC2)cc1	none (no result: RORgamma inh, Integrin act MD, ERG Ets-DNA blk, VP16 counter)
COc1ccc(C(=O)/C=C/Nc2ccccn2)c(OC)c1	none
COc1ccc(Cl)cc1C(Nc1cccnc1)c1ccc2cccnc2c1O (centres undefined)	RORgamma inh 1.1µM, VP16 counter 2.2µM
Cc1cn2c(=O)cc(COc3cccc(NC(=O)c4ccc(C(C)(C)C)cc4)c3)nc2s1	none (no result: Giardia kill, RORgamma inh, Integrin act MD, VP16 counter)
Oc1ccc(/C=N/Nc2ccc(C(F)(F)F)cn2)cc1	RORgamma inh 4.5µM, VP16 counter inconclusive
CCCCCCCCNC(=O)c1ccc(C)cc1	none (no result: Giardia kill, Integrin act MD, ERG Ets-DNA blk)
Cc1[nH]c2ccccc2c1/C=N/NC(=O)CNC(=O)Cc1ccccc1	none
NC(=O)c1ccc(N=Cc2ccc([N+](=O)[O-])s2)cc1	RORgamma inh inconclusive, VP16 counter 5.62µM
On1c2c(c3c4nonc4ccc31)CCCC2	RORgamma inh inconclusive, VP16 counter 22µM (no result: Giardia kill, Integrin act MD, ERG Ets-DNA blk)
CCCn1c(NC(=O)c2ccc(F)cc2)nc2ccccc21	RORgamma inh 0.32µM, VP16 counter 2.5µM
COc1cc(/C=C(\C#N)c2nc3c(s2)CCCC3)ccc1O	RORgamma inh 8.91µM, VP16 counter inconclusive (no result: Giardia kill, Integrin act MD, ERG Ets-DNA blk)
